These results are taken from PubChem BioAssay (EPA / NIEHS).

Several values for one entry are separate records, joined by “and”; a condition that tells them apart may be missing. Equal values may be shown once. Records with an inconclusive call do not appear. More than one record can exist for a structure, and the calls need not agree. Activity calls are given as the source filed them. The calls were made as follows, unless noted: active = hit-call score of the fitted dose curve at least 0.9, where 1 is the maximum; inconclusive = response in the unintended direction; inactive = score below 0.9.

Assay [1] addresses Agonist Androgen Response Element (ARE), AR (gene 367) (UniProt P10275). As to the kind of experiment: OT_AR_ARELUC_AG_1440: Odyssey Thera (OT) 24-hour CHO-K1 Luciferase Assay for Agonist Androgen Response Element (ARE) (AID 2283379). In outline: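 Gain-of-signal reporter endpoint: cells (CHO-K1, hamster) are treated 24 h, luciferin/ATP reagent added, and luminescence compared with DMSO baseline.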

Assay [2] has as its target Estrogen receptor beta (Homo sapiens) (UniProt Q92731). Description: OT_ER_ERbERb_1440: Odyssey Thera (OT) 24-hour HEK293T Protein-Complementation Assay for Estrogen Receptor-beta/-beta Homodimer (AID 2283380).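 Also: scored as signal increase over DMSO baseline for both agonists and antagonists.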 In outline: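 HEK293T cells stably expressing ER beta LBD (aa 310-547) homodimer fragment-complementation reporter, dosed 24 h. Cells formaldehyde-fixed, Draq5-stained; gain in nuclear (agonist) or nuclear plus cytoplasmic (antagonist) fluorescence versus DMSO read by laser scanning cytometry.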

Assay [3] has as its target Estrogen receptor (Homo sapiens) (UniProt P03372). As to the kind of experiment: OT_ERa_GFPERaERE_0480: Odyssey Thera (OT) 8-hour HeLa Transcription Induction Assay for Estrogen Receptor (AID 2283381; active = hit-call score of the fitted dose curve at least 0.9, where 1 is the maximum; inactive = score below 0.9). In outline: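 Human cervical HeLa cells were treated for 8 hours, after which ERE-driven GFP induction was measured by fluorescence microscopy; increases over DMSO baseline defined activity.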

For assay [4] the target is unchanged. As to the kind of experiment: OT_ERa_GFPERaERE_0120: Odyssey Thera (OT) 2-hour HeLa Transcription Induction Assay for Estrogen Receptor (AID 2283382). In outline:
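Cells (human cervical HeLa) receive compound, incubate 2 hours, then are imaged for fluorescent reporter induction. Images are quantified by high content analysis, and activity is fitted as gain of signal against DMSO.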

Assay [5] concerns the target Bile acid receptor (Homo sapiens) (UniProt Q96RI1). As to the kind of experiment: OT_FXR_FXRSRC1_1440: Odyssey Thera (OT) 24-hour HEK293T Protein-Complementation Assay for Farnesoid X receptor/SRC-1 Co-activator (AID 2283384). In outline: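 Measures ligand-driven FXR–SRC-1 co-activator recruitment in HEK293T via fragment complementation, fluorescence intensity at 24 h. DMSO served as negative control and baseline for gain-of-signal fitting.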

Assay [6] addresses Retinoic acid receptor RXR-alpha (Homo sapiens) (UniProt P19793). As to the kind of experiment: OT_NURR1_NURR1RXRa_0480: Odyssey Thera (OT) 8-hour HEK293T Protein Complementation Assay for Nurr1/retinoid X receptor (RXR) (AID 2283385). In outline:
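Interaction of bait and prey reconstitutes a functional reporter, whose fluorescence was measured in HEK293T cells dosed with compound for 8 hours. Signal gain relative to DMSO defined the single endpoint.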

For assay [7] the target is unchanged. Description: OT_NURR1_NURR1RXRa_1440: Odyssey Thera (OT) 24-hour HEK293T Protein Complementation Assay for Nurr1/retinoid X receptor (RXR) (AID 2283386). In outline:
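Steps: fragment-tagged Nurr1 and RXRα expressed in HEK293T; compounds added; after 24 h, complemented reporter quantified by fluorescence intensity; signal increase over DMSO fitted as the single endpoint.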

The target in assay [8] is Peroxisome proliferator-activated receptor gamma (Homo sapiens) (UniProt P37231). As to the kind of experiment: OT_PPARg_PPARgSRC1_0480: Odyssey Thera (OT) 8-hour Protein-Complementation Assay for Peroxisome Proliferator-activated Receptor Gamma / SRC-1 Co-activator (AID 2283387).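 Also: nuclear to cytoplasmic split Venus YFP fluorescence ratio reporting PPARg SRC-1 interaction.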 In outline:
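Read-out: 488 nm N/C fluorescence ratio from complemented Venus YFP fragments, ≥350 cells per image, gain-of-signal fitted against DMSO baseline. Fusions of PPARg/SRC-1 with IFP1/IFP2 expressed transiently in HEK293T; compounds applied 8 h.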

The target is the same in assay [9]. As to the kind of experiment: OT_PPARg_PPARgSRC1_1440: Odyssey Thera (OT) 24-hour Protein-Complementation Assay for Peroxisome Proliferator-activated Receptor Gamma/ SRC-1 Co-activator (AID 2283388).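 Also: nuclear to cytoplasmic ratio of reconstituted Venus YFP fluorescence in fixed imaged cells.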 In outline:
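Protein-fragment complementation between PPARg and coactivator SRC-1 was measured by fluorescence imaging in transiently transfected HEK293T cells after 24 h treatment. Signal was quantified as N/C ratio in the 488 nm channel, with DMSO as negative control.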

A short description of assay [10]: CEETOX_H295R_11DCORT: CeeTox H295R High-throughput Steroidogenesis Assay for 11-Deoxycortisol (11DCORT) (AID 2283432; active = hit-call score of the fitted dose curve at least 0.9, where 1 is the maximum; inactive = score below 0.9;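 as to AC50: human adrenal H295R cells prestimulated with 10 µM forskolin for 48 h; 11-deoxycortisol secreted into the medium measured by LC-MS/MS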). Particulars: actives raise or lower the signal. In outline:
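H295R cells; 10 uM forskolin prestim 48 h; compound in 0.1% DMSO 48 h; media extracted with MTBE; 11-deoxycortisol by LC-MS/MS, 7-point standard curve; gain/loss vs DMSO baseline; viability by MTT in same wells.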

Assay [11] is described as follows: CEETOX_H295R_OHPROG: CeeTox H295R High-throughput Steroidogenesis Assay for OH-Progesterone (OHPROG) (AID 2283435; active = hit-call score of the fitted dose curve at least 0.9, where 1 is the maximum; inactive = score below 0.9;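 as to AC50: human adrenal H295R cells primed 48 h with 10 µM forskolin; 17alpha-hydroxyprogesterone secreted into medium measured by HPLC-MS/MS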). The conditions noted are these: actives raise or lower the signal. In outline: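 Steps: seed H295R cells and adhere overnight; stimulate with 10 uM forskolin for 48 h; replace with chemical-containing medium (0.1% DMSO) for 48 h; extract medium with MTBE; quantify 17alpha-hydroxyprogesterone by reverse-phase C18 HPLC-MS/MS against a 7-point curve.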

Assay [12] is described as follows: CEETOX_H295R_ANDR: CeeTox H295R High-throughput Steroidogenesis Assay for Androstenedione (ANDR) (AID 2283436; active = hit-call score of the fitted dose curve at least 0.9, where 1 is the maximum; inactive = score below 0.9;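 also: human H295R adrenal cells exposed for 48 h with androstenedione measured in medium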). The conditions noted are these: actives raise or lower the signal. In outline:
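48 h chemical exposure, H295R cells, DMEM/F12 + ITS+ and Nu-Serum. Medium androstenedione: MTBE extraction, C18 reverse-phase HPLC, ESI+ MS/MS. Fit bidirectional vs DMSO; MTT viability in same wells.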

Assay [13] in a line: CEETOX_H295R_CORTIC: CeeTox H295R High-throughput Steroidogenesis Assay for Corticosterone (CORTIC) (AID 2283437; active = hit-call score of the fitted dose curve at least 0.9, where 1 is the maximum; inactive = score below 0.9;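 also: corticosterone secreted into medium quantified by mass spectrometry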). Particulars: actives raise or lower the signal. In outline: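 48 h forskolin (10 uM) prestim, then 48 h chemical exposure, final DMSO 0.1%. Readout: corticosterone in medium by LC-MS/MS after MTBE extraction. Gain/loss fit vs DMSO; MTT viability in same wells.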

For assay [14], the target named is human Dopamine Transporter (DAT), SLC6A3 (gene 6531) (UniProt Q01959). Description: NVS_TR_hDAT: NovaScreen (NVS) Transporter Assay for human Dopamine Transporter (DAT) (AID 2283374).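 Also: activity means loss of bound radioligand signal relative to DMSO.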 In outline:
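hDAT membranes + tritiated/iodinated radioligand, competitive displacement; 1 h; filter scintillation readout. Single conc 25 uM (duplicate), then conc-response for actives. DMSO = negative control.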

Assay [15] deals with human Norepinephrine Transporter (NET), SLC6A2 (gene 6530) (UniProt P23975). Description: NVS_TR_hNET: NovaScreen (NVS) Transporter Assay for human Norepinephrine Transporter (NET) (AID 2283377).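 Also: cell-free membrane protein extracted from CHO cells expressing human NET; displacement of radioligand from human NET seen as loss of scintillation signal.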 In outline: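 CHO cell extracts expressing the transporter; tritiated or iodinated tracer displaced competitively; filtration plus scintillation readout at 1 h. Single-point duplicates at 25 uM, concentration series for follow-up; activity = signal drop relative to DMSO.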

In assay [16] the target is human Serotonin Transporter (SERT), SLC6A4 (gene 6532) (UniProt P31645). Description: NVS_TR_hSERT: NovaScreen (NVS) Transporter Assay for human Serotonin Transporter (SERT) (AID 2283372). In outline:
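Human platelet membrane preparation; displacement of radioligand from serotonin transporter measured after 1 h by filtration and scintillation counting. Single 25 uM duplicate screen, then concentration series for actives, with DMSO as negative baseline.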

Assay [17] has as its target rat Serotonin Transporter (SERT), Slc6a4 (gene 25553) (UniProt P31652). As to the kind of experiment: NVS_TR_rSERT: NovaScreen (NVS) Transporter Assay for rat Serotonin Transporter (SERT) (AID 2283375). In outline:
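Filtration-based radiodetection quantified loss of specific radioligand binding in rat forebrain membranes after 1 hour of chemical exposure, relative to DMSO. Chemicals were first tested in duplicate at 25 uM.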

For assay [18], the system named is rat Norepinephrine Transporter (NET), gene 83511. As to the kind of experiment: NVS_TR_rNET: NovaScreen (NVS) Transporter Assay for rat Norepinephrine Transporter (NET) (AID 2283373). In outline: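 Competitive radioligand displacement at the rat NET using forebrain membrane preparations, 1 h incubation, filter-based scintillation readout. Primary testing in duplicate at a single 25 uM concentration; confirmed actives retested across concentrations.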

The target of assay [19] is mouse Estrogen Receptor alpha (Era), Esr1 (gene 13982) (UniProt P19785). As to the kind of experiment: NVS_NR_mERa: NovaScreen (NVS) Nuclear Receptor Binding Assay for mouse Estrogen Receptor alpha (Era) (AID 2283378).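 Also: hit means loss of bound radioligand signal relative to DMSO.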 In outline:
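Extracted mouse Era incubated with tritiated or iodinated radioligand plus test chemical, 18 h. Bound fraction separated on filters, counted by scintillation. DMSO = negative control/baseline; duplicate single-point at 25 uM, then concentration-response follow-up.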

human Norepinephrine Transporter (NET), SLC6A2 (gene 6530), sequence (P23975 whole entry, looked up): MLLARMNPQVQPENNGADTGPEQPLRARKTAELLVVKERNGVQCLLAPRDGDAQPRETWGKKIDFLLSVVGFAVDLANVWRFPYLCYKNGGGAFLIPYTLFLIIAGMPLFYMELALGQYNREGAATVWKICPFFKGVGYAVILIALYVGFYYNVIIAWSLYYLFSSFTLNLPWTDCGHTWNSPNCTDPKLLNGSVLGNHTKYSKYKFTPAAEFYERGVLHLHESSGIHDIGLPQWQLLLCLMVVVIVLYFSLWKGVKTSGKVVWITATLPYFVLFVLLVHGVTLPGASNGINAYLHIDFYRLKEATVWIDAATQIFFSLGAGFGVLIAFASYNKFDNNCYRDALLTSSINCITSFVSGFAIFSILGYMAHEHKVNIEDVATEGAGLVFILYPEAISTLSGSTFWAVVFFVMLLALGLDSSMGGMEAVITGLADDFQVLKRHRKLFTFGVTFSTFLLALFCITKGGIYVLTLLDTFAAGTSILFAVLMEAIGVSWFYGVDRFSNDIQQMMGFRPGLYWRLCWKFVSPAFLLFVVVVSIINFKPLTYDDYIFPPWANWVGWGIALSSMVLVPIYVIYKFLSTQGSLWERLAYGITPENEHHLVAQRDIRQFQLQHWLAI
Estrogen receptor beta (Homo sapiens), sequence (Q92731 whole entry, looked up, the tested form may be a part): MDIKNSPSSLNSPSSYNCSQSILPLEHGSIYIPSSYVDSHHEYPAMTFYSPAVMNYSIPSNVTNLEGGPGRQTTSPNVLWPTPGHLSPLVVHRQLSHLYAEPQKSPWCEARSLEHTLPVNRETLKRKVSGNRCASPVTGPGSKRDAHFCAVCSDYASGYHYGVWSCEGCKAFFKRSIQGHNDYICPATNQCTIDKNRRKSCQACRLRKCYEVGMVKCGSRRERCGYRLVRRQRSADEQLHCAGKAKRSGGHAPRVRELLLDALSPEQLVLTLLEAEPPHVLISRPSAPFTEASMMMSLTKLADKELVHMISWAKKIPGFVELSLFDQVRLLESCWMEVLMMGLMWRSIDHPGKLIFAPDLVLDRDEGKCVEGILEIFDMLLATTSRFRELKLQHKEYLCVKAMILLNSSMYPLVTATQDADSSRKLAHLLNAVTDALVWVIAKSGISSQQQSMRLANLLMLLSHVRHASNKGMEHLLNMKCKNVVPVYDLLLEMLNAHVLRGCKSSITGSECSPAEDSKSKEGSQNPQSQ
human Dopamine Transporter (DAT), SLC6A3 (gene 6531), sequence (Q01959 whole entry, looked up): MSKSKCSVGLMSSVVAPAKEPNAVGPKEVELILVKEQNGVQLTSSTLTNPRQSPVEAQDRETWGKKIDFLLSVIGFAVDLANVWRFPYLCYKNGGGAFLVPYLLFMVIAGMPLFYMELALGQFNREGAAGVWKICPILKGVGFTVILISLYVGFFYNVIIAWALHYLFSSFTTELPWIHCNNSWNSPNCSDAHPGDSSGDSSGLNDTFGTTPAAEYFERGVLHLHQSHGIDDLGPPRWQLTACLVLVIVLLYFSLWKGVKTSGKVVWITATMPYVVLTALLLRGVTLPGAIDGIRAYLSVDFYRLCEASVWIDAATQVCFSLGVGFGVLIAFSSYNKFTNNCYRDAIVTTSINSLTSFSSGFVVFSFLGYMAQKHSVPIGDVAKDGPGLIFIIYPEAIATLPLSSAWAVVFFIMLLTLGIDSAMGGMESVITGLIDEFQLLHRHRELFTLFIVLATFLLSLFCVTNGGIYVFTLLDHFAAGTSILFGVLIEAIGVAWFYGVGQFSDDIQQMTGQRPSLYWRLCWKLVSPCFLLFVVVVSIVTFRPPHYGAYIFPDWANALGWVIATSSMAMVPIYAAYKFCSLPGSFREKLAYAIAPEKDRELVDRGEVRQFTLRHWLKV
Bile acid receptor (Homo sapiens), sequence (Q96RI1 whole entry, looked up, the tested form may be a part): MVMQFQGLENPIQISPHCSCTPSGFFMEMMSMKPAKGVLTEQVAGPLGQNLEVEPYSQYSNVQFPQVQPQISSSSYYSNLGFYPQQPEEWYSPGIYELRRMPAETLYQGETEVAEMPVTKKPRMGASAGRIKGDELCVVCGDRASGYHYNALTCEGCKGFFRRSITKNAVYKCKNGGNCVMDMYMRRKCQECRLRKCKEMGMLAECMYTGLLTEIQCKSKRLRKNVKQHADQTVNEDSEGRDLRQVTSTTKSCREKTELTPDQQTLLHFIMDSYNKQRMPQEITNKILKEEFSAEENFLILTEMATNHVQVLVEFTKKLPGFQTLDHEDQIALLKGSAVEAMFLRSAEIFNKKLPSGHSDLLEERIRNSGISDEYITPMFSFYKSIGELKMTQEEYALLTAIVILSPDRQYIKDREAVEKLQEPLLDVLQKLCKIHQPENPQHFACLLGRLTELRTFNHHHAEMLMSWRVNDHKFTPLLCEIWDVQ
Retinoic acid receptor RXR-alpha (Homo sapiens), sequence (P19793 whole entry, looked up): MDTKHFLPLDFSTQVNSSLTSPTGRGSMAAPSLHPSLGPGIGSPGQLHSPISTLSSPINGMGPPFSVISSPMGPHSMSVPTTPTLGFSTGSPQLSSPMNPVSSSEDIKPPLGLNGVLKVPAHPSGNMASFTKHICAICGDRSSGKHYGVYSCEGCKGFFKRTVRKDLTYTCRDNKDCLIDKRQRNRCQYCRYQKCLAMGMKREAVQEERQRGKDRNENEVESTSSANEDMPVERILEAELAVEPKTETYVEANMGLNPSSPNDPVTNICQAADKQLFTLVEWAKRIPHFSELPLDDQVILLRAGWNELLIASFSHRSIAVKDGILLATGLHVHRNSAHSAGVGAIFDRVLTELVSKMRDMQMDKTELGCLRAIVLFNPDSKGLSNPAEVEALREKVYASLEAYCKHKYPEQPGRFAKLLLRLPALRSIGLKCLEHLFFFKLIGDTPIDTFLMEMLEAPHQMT
Peroxisome proliferator-activated receptor gamma (Homo sapiens), sequence (P37231 whole entry, looked up, the tested form may be a part): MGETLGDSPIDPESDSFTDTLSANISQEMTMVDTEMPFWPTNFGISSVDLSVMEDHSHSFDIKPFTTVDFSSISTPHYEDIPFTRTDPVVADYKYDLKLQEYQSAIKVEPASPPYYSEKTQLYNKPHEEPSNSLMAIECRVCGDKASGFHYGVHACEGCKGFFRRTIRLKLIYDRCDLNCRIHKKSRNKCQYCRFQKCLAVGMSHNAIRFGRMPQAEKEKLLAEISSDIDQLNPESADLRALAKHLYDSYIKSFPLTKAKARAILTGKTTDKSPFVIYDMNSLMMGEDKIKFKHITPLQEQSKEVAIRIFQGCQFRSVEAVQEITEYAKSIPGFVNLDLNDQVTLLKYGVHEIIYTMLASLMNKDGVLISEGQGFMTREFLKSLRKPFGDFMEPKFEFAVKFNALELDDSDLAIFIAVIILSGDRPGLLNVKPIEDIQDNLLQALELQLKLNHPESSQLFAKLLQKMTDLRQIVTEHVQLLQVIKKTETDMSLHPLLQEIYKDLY
Estrogen receptor (Homo sapiens), sequence (P03372 whole entry, looked up): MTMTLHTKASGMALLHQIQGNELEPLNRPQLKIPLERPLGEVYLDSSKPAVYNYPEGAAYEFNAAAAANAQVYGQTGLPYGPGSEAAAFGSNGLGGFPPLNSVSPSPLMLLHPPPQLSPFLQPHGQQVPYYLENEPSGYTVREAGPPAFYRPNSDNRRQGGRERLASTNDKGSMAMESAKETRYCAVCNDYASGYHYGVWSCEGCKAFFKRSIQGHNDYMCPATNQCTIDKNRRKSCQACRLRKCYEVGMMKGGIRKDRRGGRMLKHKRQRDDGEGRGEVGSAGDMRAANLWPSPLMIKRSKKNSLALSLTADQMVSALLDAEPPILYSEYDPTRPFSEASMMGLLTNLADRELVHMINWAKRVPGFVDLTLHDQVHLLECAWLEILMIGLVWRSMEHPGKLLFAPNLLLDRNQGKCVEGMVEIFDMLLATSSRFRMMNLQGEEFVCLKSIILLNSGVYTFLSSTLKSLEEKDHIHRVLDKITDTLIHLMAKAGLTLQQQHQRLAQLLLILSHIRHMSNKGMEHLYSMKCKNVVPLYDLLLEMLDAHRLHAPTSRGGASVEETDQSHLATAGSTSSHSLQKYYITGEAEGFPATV
Agonist Androgen Response Element (ARE), AR (gene 367), sequence (P10275 whole entry, looked up): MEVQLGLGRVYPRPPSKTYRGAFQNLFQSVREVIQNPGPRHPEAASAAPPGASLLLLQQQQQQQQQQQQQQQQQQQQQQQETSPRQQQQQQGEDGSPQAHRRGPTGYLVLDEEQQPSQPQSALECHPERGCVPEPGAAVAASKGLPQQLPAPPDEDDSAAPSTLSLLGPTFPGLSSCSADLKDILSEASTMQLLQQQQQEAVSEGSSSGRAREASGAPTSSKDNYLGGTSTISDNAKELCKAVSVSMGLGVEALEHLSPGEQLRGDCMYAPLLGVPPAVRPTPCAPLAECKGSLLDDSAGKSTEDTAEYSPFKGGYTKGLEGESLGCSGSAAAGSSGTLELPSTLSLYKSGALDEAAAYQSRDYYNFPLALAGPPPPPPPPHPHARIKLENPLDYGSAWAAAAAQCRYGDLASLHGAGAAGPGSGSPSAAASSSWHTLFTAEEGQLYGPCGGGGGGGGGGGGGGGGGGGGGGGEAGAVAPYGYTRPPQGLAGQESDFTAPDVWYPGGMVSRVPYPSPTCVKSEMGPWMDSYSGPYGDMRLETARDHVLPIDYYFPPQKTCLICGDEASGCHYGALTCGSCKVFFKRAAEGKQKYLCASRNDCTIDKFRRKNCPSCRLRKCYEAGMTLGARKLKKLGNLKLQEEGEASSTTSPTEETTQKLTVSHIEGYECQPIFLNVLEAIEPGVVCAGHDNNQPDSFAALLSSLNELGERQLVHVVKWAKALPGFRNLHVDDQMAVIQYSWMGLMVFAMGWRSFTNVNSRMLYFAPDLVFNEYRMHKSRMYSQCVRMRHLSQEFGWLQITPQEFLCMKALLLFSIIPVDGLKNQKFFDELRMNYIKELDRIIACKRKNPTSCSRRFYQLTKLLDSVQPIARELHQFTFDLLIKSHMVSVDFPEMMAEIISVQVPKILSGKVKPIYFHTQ

On to `O=[N+]([O-])/N=C1\NCCN1Cc1ccc(Cl)nc1`, for which the result in assay [1], in assay [2], in assay [3], in [4], in [5] and in assay [6] was inactive. Moreover, the molecule was classed as inactive in [7], in assay [8], in [9], in assay [10], in [11] and in assay [12]. The molecule was called inactive in assay [13].
One may read the AC50 as the concentration at which the activity in the assay is half-maximal. Turning to `CC(C)OC(=O)Nc1cccc(Cl)c1`, the values for the AC50 in assay [14] and in [15] were 16.3 µM (active) and 6.63 µM (active), respectively. Besides, the molecule was classed as inactive in assay [2], in [3], in [4], in [5], in assay [6] and in [8]. Also, the call in [9] and in assay [11] was inactive.
Take `CCOC1Oc2ccc(OS(C)(=O)=O)cc2C1(C)C` (centres undefined): the outcome in [1], in assay [2], in assay [6], in assay [7], in [8] and in assay [9] was inactive. For the same molecule, the AC50 was 55.4 µM (active) in [3] and 53.4 µM (active) in [4].
With `CC(C)N(C(=O)COc1nnc(C(F)(F)F)s1)c1ccc(F)cc1`, the AC50 was 7.81 µM (active) in [16], 13.6 µM (active) in [14] and 8.58 µM (active) in assay [17]. For the same molecule, the outcome in [2], in assay [3], in [4], in assay [5], in assay [6] and in [7] was inactive. For the same molecule, the molecule was called inactive in assay [8], in assay [9], in assay [10], in assay [11] and in assay [13].
With `COP(=S)(OC)Oc1ccc(SC)c(C)c1`, the concentration at half-maximal activity (AC50) in [14] is 7.96 µM (active); in assay [10], 41.5 µM (active); in assay [11] it was 21.5 µM (active). Moreover, the outcome in assay [2], in assay [3], in assay [4], in [6], in assay [7] and in assay [8] was inactive. In addition, the result in [9] and in assay [13] was inactive.
For `Oc1cc(Cl)ccc1Oc1ccc(Cl)cc1Cl`, the AC50 in assay [18] is 13.7 µM (active) [middle of 4 runs]; in [14], 21.3 µM (active) [middle of 4 runs]; in assay [15] it was 585 nM (active) [middle of 4 runs]; in assay [5] it was 12 µM (active); in assay [6], 11.9 µM (active) and 11.6 µM (active). The molecule was called inactive in [2], in assay [8], in assay [9], in [10], in assay [11] and in assay [13].
`COP(=S)(OC)Oc1ccc([N+](=O)[O-])cc1`: the concentration at half-maximal activity (AC50) was 11.3 µM (active) in assay [16]; 25 µM (active) in assay [14]; 12.6 µM (active) in assay [17]; 50 µM (active) in assay [5]; 3.28 µM (active) in assay [11]. The result in assay [19], in assay [2], in [3], in assay [4], in [6] and in assay [7] was inactive. Further, the outcome in [8] and in assay [9] was inactive.
`CC[C@H](C)[C@H]1O[C@]2(C=C[C@@H]1C)C[C@@H]1C[C@@H](C/C=C(\C)[C@@H](O[C@H]3C[C@H](OC)[C@@H](O[C@H]4C[C@H](OC)[C@@H](O)[C@H](C)O4)[C@H](C)O3)[C@@H](C)/C=C/C=C3\CO[C@@H]4[C@H](O)C(C)=C[C@@H](C(=O)O1)[C@]34O)O2` (tested in a mixture with another compound): the concentration at half-maximal activity (AC50) was 11.3 µM (active) in assay [14], 5.03 µM (active) in assay [15], 7.4 µM (active) in [6] and 9.87 µM (active) in assay [7]. Also, the result in [3], in assay [4], in assay [6], in assay [7], in assay [8] and in assay [9] was inactive. In addition, the outcome in assay [10], in assay [11] and in [13] was inactive.
Consider `CCCN(CCC)c1c([N+](=O)[O-])cc(C(F)(F)F)cc1[N+](=O)[O-]`, for which, in assay [14], the concentration at half-maximal activity (AC50) is 25 µM (active). For the same molecule, the result in [1], in [3], in assay [4], in [5], in assay [6] and in [7] was inactive. Besides, the result in assay [8], in assay [9], in [11] and in assay [12] was inactive.
